Experimental findings from PubChem BioAssay (NCATS) are described below.

Records with an inconclusive call do not appear. Values without a mark were called inactive. Active and inactive are the calls of the source. Calls come from the whole dose curve; as a rule, active = well fitted inhibition curve with a large enough effect; inconclusive = small, poorly fitted or top-dose-only effect; inactive = flat fitted curve, though single readings scatter.
% is set by controls: 0 for no effect and ±100 for the full control effect; potency is the fitted concentration of half-maximal effect.

The test system of the first assay is HaCat. Nature of the assay: Cytotoxic Profiling of Annotated Libraries Using Quantitative High-Throughput Screening (AID 1296008). Note: nearly all actives have a fitted effect of over 60% in size. The conditions noted are these: Five cell lines viability, CellTiter-Glo ATP luminescence, 48-72 h; max response: hits give low values. A digest of the protocol: (§1)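 Compounds were pin-transferred onto cells and incubated 48 or 72 hr at 37 degree Celsius, 95% humidity. CellTiter-Glo was added, plates sat 10 min at room temperature, then ATP-coupled luminescence was imaged as the viability read-out.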
For the compound `N#Cc1ccc(COC[C@H]2O[C@@H](n3c(NCc4ccc(Cl)c(Cl)c4)nc4c(N)ncnc43)[C@H](O)[C@@H]2O)cc1`, the max response is -23%.

For the compound `Nc1nc2c(nc(Br)n2[C@@H]2O[C@@H]3COP(=O)(O)O[C@H]3[C@H]2O)c(=O)[nH]1`, the max response was -8.41%. Still for that read-out and setting: the figure for `COc1ccc(C2Oc3c(OC)cc(CCCO)cc3C2COC2OC(CO)C(O)C(O)C2O)cc1OC` (stereo not given) is 1.52%; for `COc1cc(CCc2cc(NC(=O)c3ccc(N4CC(C)NC(C)C4)cc3)n[nH]2)cc(OC)c1` (stereo not given) it is 4.79%; for `CC(C)(Cc1ccccc1)NCC(O)c1ccc(O)c(NS(C)(=O)=O)c1` (stereo not given) it is 2.45%.

Regarding `CC1=CC2/C=C(\C)CCC(O)C(=O)C(O)CC(=O)C23C(=O)NC(CC(C)C)C3C1C` (stereo not given), the max response was -78.4%. Take `O=C(N[C@H]1CCN(C(=O)c2cc(C(F)(F)F)cc(C(F)(F)F)c2)[C@H](Cc2ccc(Cl)cc2)C1)c1ccnc2ccccc12`: the max response is -2.45%. Same read-out and setting: the result for `C/C(=C/CO)CCC1C(C)CCC2C(C)(C)CCCC12C` (stereo not given) reads -18.8%. In the case of `CC[C@@H]1C[C@]1(NC(=O)[C@@H]1C[C@@H]2CN1C(=O)[C@H](C(C)(C)C)NC(=O)OCC(C)(C)CCCCc1cccc3c1CN(C3)C(=O)O2)C(=O)NS(=O)(=O)C1CC1`, the max response was -6.71%. With `O=C(CSc1nc2ccccc2c(=O)n1-c1ccccc1)Nc1ccc2c(c1)CCC2`, the max response was -10.2%. On the same count and under the same terms, the result for `CC(C)/C=C1\NC(=O)C(C(C)C)n2c1nc1ccccc1c2=O` (stereo not given) reads -9.75%; that for `Cc1cc(F)ccc1-c1nc(NCCN=C(N)NC#N)nc2c1ccc(=O)n2-c1c(F)cccc1F`, 4.96%.

For another assay, the system named is KB-3-1. Described as above. The following applies: Five cell lines viability, CellTiter-Glo ATP luminescence, 48-72 h; max response: hits give low values. The essentials:
as §1
As for `C=C(COC(=O)C(O)C(O)CN)C12OC1C1(C)C(=CC2=O)C(O)C(O)CC1C` (stereo not given), the compound was called inactive. `COc1cc(-c2nc(N[C@H](CO)Cc3ccccc3)ccc2C(=O)NCCOc2ccccc2)cc(OC)c1OC`: the max response is 7.13%. Same read-out and setting: the figure for `Cc1cccc(-c2[nH]ncc2-c2ccc(F)c(-c3cnn(CCO)c3)c2)n1` is -8.92%. Turning to `CC1(C)CC[C@]2(C(=O)O)CC[C@]3(C)C(=CCC4[C@@]5(C)C[C@@H](O)[C@H](O)C(CO)(CO)C5CC[C@]43C)C2[C@@H]1O` (stereo not given in full), the Potency was 10 µM (active). Take `O=C(NC1CCC1)c1ccc(C#Cc2cccc(F)c2)nc1`: the max response is 8.07%. Turning to `Nc1nc2c(cnn2CCCc2ccc(O)cc2)c2nc(-c3ccco3)nn12`, the max response was 8.63%. With `CC(=O)O[C@@H]1C[C@]2(C)[C@@]3(CCC4[C@@]5(C)CC[C@H](O[C@@H]6O[C@H](C(=O)O)[C@@H](O)[C@H](OC7OC(CO)C(O)C(O)[C@H]7O[C@@H]7O[C@@H](C)[C@H](O)[C@@H](O)[C@H]7O[C@@H]7OC[C@](O)(CO)[C@H]7O)[C@H]6OC6OC(CO)C(O)C(O)C6O)C(C)(C)C5CC[C@]42C)OC[C@@]12CCC(C)(C)CC23` (stereo not given in full), the max response is -5.11%.

For `CC(C)(CNC(=O)c1cccc(-c2noc(C(F)(F)F)n2)c1)c1coc(-c2ccccc2)n1`, the max response is -6.73%. As for `O=C1COc2nccc(-c3ccccc3F)c2CN1Cc1cc(C(F)(F)F)cc(C(F)(F)F)c1`, the max response is -2.61%. Same read-out and setting: the result for `O=C(NC[C@H](O)CN1CCc2ccccc2C1)c1ccnc(NC2CCC2)c1` reads -4.24%. Consider `O=C(O)c1cccc(-c2ccc(-c3cn(C(=O)N4CCCCC4Cc4ccccc4)nn3)cc2)c1` (stereo not given), for which the max response is 9.26%. Regarding `CC(=O)[C@H]1CC[C@H]2[C@@H]3CC=C4C[C@@H](OS(=O)(=O)O)CC[C@]4(C)[C@H]3CC[C@]12C`, the max response was 2.57%. `O=C(NCC1(N2CCN(c3ccccc3)CC2)CCOCC1)c1cccnc1Sc1ccccc1`: the max response was 1.24%. For the compound `C[C@@H]1C[C@H](C)CN(CCC(=O)Nc2ccc(Br)cc2)C1`, the max response was -13.7%. For the compound `C[C@@H]1C[C@H]2O[C@@]3(O[C@@H]2C(C)(C)O)C(O)[C@@]2(C)C4CCC5C(C)(C)[C@@H](O[C@H]6OC[C@H](O)[C@@H](O)[C@@H]6O)CC[C@@]56C[C@@]46CC[C@]2(C)C13` (stereo not given in full), the max response was -6.46%. Consider `COc1ccc(N2CCN(C(=O)c3cc4c(s3)-c3ccccc3S(=O)(=O)C4)CC2)cc1`, for which the max response was -19.5%. Turning to `CCOc1ccc(Cc2nc(-c3c(C)nc4ccccn34)cs2)cc1`, the Potency was 0.0259 µM (active). As for `CCC[C@H](N[C@H]1CCc2cc(F)cc(F)c2C1)C(=O)Nc1cn(C(C)(C)CNCC(C)(C)C)cn1`, the max response is -17.7%.
